Only some compounds are listed: those with a hit (about 2.1% of all), similar ones and a draw of the others.
S1P2 blocker = blocks the human S1P2 receptor; inhibition, % at 5 µM; O95136; cell-based S1P2 antagonist assay, inhibition at 5 uM; 0.21% of 97,000 active; in the data active means inhibition above about 45%;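 further: CRE beta-lactamase reporter cells expressing human S1P2 stimulated with S1P; 0% = agonist at EC80 alone and 100% = agonist plus reference antagonist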
Target sequence (O95136 whole entry, looked up): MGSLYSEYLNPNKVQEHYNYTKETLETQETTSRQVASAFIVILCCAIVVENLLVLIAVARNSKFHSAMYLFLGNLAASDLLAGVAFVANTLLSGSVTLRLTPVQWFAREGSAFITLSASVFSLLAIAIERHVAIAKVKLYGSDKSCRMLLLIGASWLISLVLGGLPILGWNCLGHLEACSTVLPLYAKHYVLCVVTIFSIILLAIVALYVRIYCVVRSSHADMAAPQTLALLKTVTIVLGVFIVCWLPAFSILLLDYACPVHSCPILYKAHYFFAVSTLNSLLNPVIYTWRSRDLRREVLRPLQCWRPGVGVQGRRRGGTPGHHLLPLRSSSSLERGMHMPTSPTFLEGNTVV
S1P2 agonist = activates the human S1P2 receptor | 0.46% of 97,000 active | O95136 | S1P2-expressing cell line, agonist reporter read-out | AID 729 | activation, % at 4.5 µM; in the data active means activation above about 16%;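 further: 0% = vehicle low control and 100% = maximal reference agonist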
GALR2 ag = GALR2 (human) receptor agonism; AID 803; activation, % (no concentration beside the values); GALR2-expressing cells, agonist activation read-out; O43603; 0.48% of 140,000 active; in the data active means activation above about 5%, passing the limit was not always enough;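 further: 0% = vehicle buffer wells and 100% = reference agonist at full effect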
hDAT+cocaine = modulates human dopamine transporter uptake under cocaine | Q01959 | LLC-PK1 hDAT cells, [14C]-dopamine uptake with cocaine IC80; actives deviate in either direction | B-score at 10 µM | 1.3% of 110,000 active | AID 449768;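 active means Z score or B-score, a plate-position-corrected score, falls beyond the plate's 99.7% confidence bounds, in either direction; inactive means both scores lie inside the 99.7% bounds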;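 further: scored against the spread of the other compound wells on the same plate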
GALR2 blocker = blocks the human galanin receptor 2; O43603; inhibition, % at 4 µM; GALR2-expressing cells, antagonist mode; 0.39% of 140,000 active; in the data active means inhibition above about 27%;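 further: cells stimulated with galanin 1-16 at roughly its EC80; 0% = agonist challenge control and 100% = basal control without agonist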
* hit, by the source's call; . = not tested or not shown.

SMILES	S1P2 blocker	S1P2 agonist	GALR2 ag	hDAT+cocaine	GALR2 blocker
Cc1oc(CC(C)C)cc1C(=O)Nc1cccc2ccccc12	-10.6	-4.4	-2.0	-6.94*	12.2
Cc1cc(C(=O)CN2C(=O)NC(C)(c3cccc(Br)c3)C2=O)c(C)n1Cc1ccco1 (configuration not stated)	-11.3	36.1*	-1.0	0.202	-3.6
CC(NC(=O)C1CCCN(C(=O)N(C)C)C1)c1ccccc1 (configuration not stated)	6.7	-7.2	-1.5	0.527	-6.9
CCOc1ccc2cc(/C=C/C(=O)c3ccco3)c(Cl)nc2c1	30.5	-9.2	0.5	.	32.0*
N#Cc1cc2c(nc1SCC(=O)Nc1sc3c(c1C#N)CCC3)CCCCCC2	10.8	-1.9	-0.3	2.65*	-83.0
COc1cc(OC)cc(-c2nc3ccccc3s2)c1	-3.3	-9.3	-3.3	-0.408	12.1
CC(C)Cn1c(N)c(C(=O)COC(=O)c2ccc3ccccc3n2)c(=O)n(C)c1=O	-21.6	21.8*	-1.7	1.59	11.7
CCOC(=O)N1CCN(C(=O)CN(c2cccc(C(F)(F)F)c2)S(C)(=O)=O)CC1	6.3	-3.0	-0.5	-8.74*	7.7
Cc1nc(N2CCC(C)CC2)c2nnn(Cc3ccccc3)c2n1	-24.4	6.9	-1.8	3.08*	-1.2
COc1ccc(CCNC(=O)CSc2nc(N)c3c(C)c(C)oc3n2)cc1OC	-25.4	-0.3	-0.8	0.0485	0.7
C=CC[C@]12CC=CC(=O)[C@@]1(O)O[C@H](c1ccc(OC)c(OC)c1)[C@H]2C	.	.	.	0.2	.
Cc1cc(C(=O)CN2C(=O)NC(c3ccccc3)(c3ccccc3)C2=O)c(C)n1Cc1ccco1	9.3	-3.0	-2.0	0.0813	2.4
O=C(NCc1ccccc1)c1onc(CSc2ccccc2)c1C(=O)NCc1ccccc1	.	.	.	1.58*	.
CCCCCCc1cc2cc(-c3nnc(-c4ccccc4OC)o3)c(=O)oc2cc1O	-7.5	7.0	2.5	0.397	-10.5
COc1ccc(OC)c(S(=O)(=O)NCc2csc(-c3ccccc3)n2)c1	-10.6	-2.2	-1.2	2.43*	1.1
N=c1c2c(n(Cc3ccc(F)cc3)c3c1CCC3)CCC2	15.5	-5.2	0.0	-5.18*	13.4
CC(C)c1ccc(/C=N/Nc2cc(N3CCOCC3)nc(N3CCOCC3)n2)cc1	.	.	0.3	.	-4.7
Cc1sc2nc(SCc3nc4ccccc4[nH]3)n(Cc3ccco3)c(=O)c2c1C	-32.1	16.7*	-2.1	.	8.1
COc1ccc2cc3cc(C(=O)NC(C)C)oc3nc2c1	-8.3	-4.8	-2.3	-8.18*	-0.6
Cc1c(NS(=O)(=O)c2cccc3nsnc23)c(=O)n(-c2ccccc2)n1C	.	.	-0.8	.	-0.9
CN1CCN(c2ccccc2NC(=O)c2ccc(OCc3ccccc3)cc2)CC1	8.4	-4.2	2.0	2.58*	8.2
CC(C)NC(=O)c1c(CSc2ccccc2)noc1C(=O)NCc1ccccc1	.	.	.	2.77*	.
COc1ccc(CCNC(=O)C/C(C)=N/NC(=O)c2ccc(N)cc2)cc1OC	-10.5	-8.7	-0.4	-3.07*	6.4
CCOc1ccc(OCC)c(NC(=O)CSc2nc3c(c(=O)n(C)c(=O)n3C)n2C(C)C)c1	-37.5	25.6*	-0.1	3.03*	-1.4
Cc1ccc(OCC(=O)N2CCN(c3nnc(-c4ccccc4)c4ccccc34)CC2)cc1	-5.1	-5.5	-1.9	3.04*	-18.4
SMILES	S1P2 blocker	S1P2 agonist	GALR2 ag	hDAT+cocaine	GALR2 blocker
Cc1c2cnn(CC(=O)N3CCN(c4ncccn4)CC3)c(=O)c2c(C)n1Cc1ccc(F)cc1	.	.	-2.2	.	2.4
CCCC(=O)Nc1ccc(C(=O)Nc2nnc(COCC)s2)cc1	-2.8	-5.4	-1.1	-7.85*	1.3
COc1cc(-c2nnc(COC(=O)CSc3cc(C)c4ccccc4n3)o2)cc(OC)c1OC	-17.2	0.0	-0.9	0.797	3.9
O=C(c1cc2ccccc2o1)N1CCN=C1SCc1cccnc1	18.7	-7.1	-1.6	-0.259	-4.5
O=C(NCC1CCS(=O)(=O)C1)Oc1ccccc1 (configuration not stated)	18.5	0.1	0.0	0.108	1.8
CC(/C=N/NC(=O)c1n[nH]c2c1CCC2)=C\c1ccccc1	-0.2	-3.1	2.0	-0.602	20.6
O=C(Cn1ncc2c3ccccc3n(Cc3ccccc3)c2c1=O)N1CCN(c2ncccn2)CC1	-2.0	-4.7	-1.4	1.76*	-11.7
CN1CCN(c2ccccc2NC(=O)c2cccc(OCc3ccccc3)c2)CC1	-6.7	-2.4	-2.0	1.05	7.7
Cc1nc2sc(-c3ccccc3)nn2c(=O)c1Br	.	.	-0.5	.	16.9
COc1ccc(NC(=O)CSc2nnc(-c3ccoc3C)n2CCc2ccccc2)cc1	15.5	-9.8	0.1	4.22*	1.6
CC(C)(C)n1nnnc1CN(Cc1ccco1)Cc1cc2cc3c(cc2[nH]c1=O)OCO3	11.6	-7.8	-1.8	1.52*	3.6
O=C1CC(c2ccco2)CC(O)=C1C=Nc1cc(Cl)ccc1O (configuration not stated)	18.9	-4.0	-2.1	-8.54*	13.3
CCCN1CCCc2cc(CN)ccc21	0.9	5.7	-0.2	-2.38*	9.9
O=C(Nc1ccccc1C(=O)N1CCOCC1)c1noc2c1CCCC2	-17.8	0.9	-1.0	2.98*	-3.4
O=C(CN1CCCC1)N1CCCc2c1c(=O)oc1ccc(OCc3ccccc3)cc21	12.2	-3.9	-2.3	2.21*	2.7
Cc1ccnc(NS(=O)(=O)c2ccc(NC(=O)C34CC5CC(C)(CC(C)(C5)C3)C4)cc2)n1	-18.4	-2.8	-3.3	2.77*	-1.0
O=S(=O)(Nc1nc2ccccc2s1)c1ccc(Cl)s1	-12.1	-6.8	-2.7	-3.6*	0.5
CN(CC1CCCO1)S(=O)(=O)c1ccc(C(=O)Nc2nc(-c3ccccn3)cs2)cc1 (configuration not stated)	-4.8	-6.5	-4.6	2.73*	16.8
CC(=O)N1C(=O)CC(C)N(C(C)=O)c2ccc([N+](=O)[O-])cc21 (configuration not stated)	.	.	-0.4	.	-4.0
CC(C)Oc1ccc(C(=O)NC2(C(F)(F)F)NC(=O)N(CCCc3ccccc3)C2=O)cc1 (configuration not stated)	.	.	-0.5	.	-1.4
Cc1c(N/C(=N/S(=O)(=O)c2ccc(Cl)cc2)c2ccccc2)c(=O)n(-c2ccccc2)n1C	.	.	0.2	.	-3.2
CCOc1ccc(CN(C(=O)c2ccco2)C2CCS(=O)(=O)C2)cc1 (configuration not stated)	3.7	-2.8	-0.9	0.00712	2.8
COc1cccc(C(c2sc3nc(C)nn3c2O)N2CCN(c3ccccc3F)CC2)c1 (configuration not stated)	.	.	-1.5	2.71*	5.9
Nc1nnc(SCc2cccc(C(F)(F)F)c2)s1	-6.7	-0.7	-1.2	-2.69*	-7.1
Cc1nc2cc3nc(C)sc3cc2s1	.	.	-0.3	1.33	2.2
Cc1ccc(S(=O)(=O)N2CCN=C2c2ccccc2)cc1C	-9.8	-2.8	-1.8	0.531	-8.4
O=C1N[C@@H](Cc2cn(S(=O)(=O)c3ccc(F)cc3)c3ccccc23)C(=O)N[C@H]1Cc1ccccc1	.	.	.	-0.391	.
Cc1cccc(-n2ncc3c(NC(C)C)ncnc32)c1	.	.	-1.9	1.12	27.0*
NC(=O)c1nn(-c2ccccc2)nc1NC(=O)Cn1nnc(-c2ccccc2)n1	.	.	5.2*	.	-2.1
CCCOc1ccc2oc(=O)c3c(c2c1)CCCN3C(=O)CN1CCN(C(=O)c2ccco2)CC1	.	.	-1.3	.	4.8

Source: PubChem BioAssay
